Test results as given in PubChem BioAssay (NCATS).
Inconclusive results are not listed. A number with no mark means an inactive call. The source made the active and inactive calls. Calls follow the shape of the dose curve; as a rule, active = well fitted cell-killing curve with a large enough effect; inconclusive = small, poorly fitted or top-dose-only effect; inactive = flat fitted curve, though single readings scatter.

Experiment: qHTS of pediatric cancer cell lines to identify multiple opportunities for drug repurposing: Primary screen for RD cells (AID 1347104); also: nearly all actives have a fitted effect of over 55% in size;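 as to activity change, negative = cytotoxic: plate controls were DMSO for no effect and bortezomib for full effect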
Conditions: RD rhabdomyosarcoma viability, CellTiter-Glo luminescence, 48 h; series mostly up to 46 µM; activity change, negative = cytotoxic: at the top concentration
Procedure, shortened: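 500-1,000 cells/well; 5 h pre-incubation 37 °C/5% CO2; compound pinned; 48 h; CellTiter-Glo, 15 min RT; luminescence. MIPE 11-pt from 0.78 nM, NPC 8-pt from 0.59 nM final. Bortezomib 2.3 µM final as positive control.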
Potency is read from the fitted curve at half-maximal effect.

Row | Compound | activity change, negative = cytotoxic | Potency
1 | O=C1NC(O)CCN1[C@@H]1O[C@H](CO)[C@H](O)[C@H]1O (some centres not stated) | 3.7% | 
2 | C[C@]12C=CC(=O)N[C@@H]1CC[C@H]1[C@H]3CC[C@@H](C(=O)Nc4cc(C(F)(F)F)ccc4C(F)(F)F)[C@@]3(C)CC[C@@H]12 | -17.9% | 
3 | CC(C(C)N1CC(=O)NC(=O)C1)N1CC(=O)NC(=O)C1 (configuration not stated) | -17.3% | 
4 | CC(C)N(CC[C@H](c1ccccc1)c1cc(CO)ccc1O)C(C)C | 0.136% | 
5 | C=C[C@@H]1CN2CCC1C[C@H]2[C@H](O)c1ccnc2ccc(OC)cc12 (some centres not stated) | -3.68% | 
6 | CC1(C)[C@H](O[C@H]2O[C@H](C(=O)O)[C@@H](O)[C@H](O)[C@H]2O[C@@H]2O[C@H](C(=O)O)[C@@H](O)[C@H](O)[C@H]2O)CC[C@@]2(C)[C@H]1CC[C@]1(C)[C@H]2C(=O)C=C2[C@H]3C[C@@](C)(C(=O)O)CC[C@]3(C)CC[C@]21C | 11% | 
7 | COc1cccc2c1C(=O)c1c(O)c3c(c(O)c1C2=O)C[C@@](O)(C(=O)CO)C[C@@H]3O[C@H]1C[C@H](N)[C@H](OC2CCCCO2)[C@H](C)O1 (some centres not stated) |  | 13.2 µM (active)
8 | C[C@H](NC(=O)Cc1cc(F)cc(F)c1)C(=O)N[C@H](C(=O)OC(C)(C)C)c1ccccc1 | -18.2% | 
9 | Cc1ccc(O)c(C(CCN(C(C)C)C(C)C)c2ccccc2)c1 (configuration not stated) | -8.56% | 
10 | CCCCCCCCCCCC(CC1OC(=O)C1CCCCCC)OC(=O)C(CC(C)C)NC=O (configuration not stated) | -12.5% | 
11 | C=CCNc1c(O)cc2c(O)c1C[C@@H](C)C[C@H](OC)[C@@H](O)[C@@H](C)C=C(C)[C@H](OC(N)=O)[C@@H](OC)C=CC=C(C)C(=O)N2 |  | 0.264 µM (active)
12 | C[C@@]12C(=O)OC(=O)[C@@]1(C)C1CCC2O1 |  | 5.9 µM (active)
13 | CS(=O)(=O)N1CCc2c(-c3cnc(N)nc3)nc(N3CCOCC3)nc21 |  | 0.418 µM (active)
14 | COC(=O)[C@@H]1[C@H]2C[C@@H]3c4[nH]c5ccccc5c4CCN3C[C@@H]2CC[C@@H]1O | -21% | 
15 | O=C(Nc1ccc(Oc2ccnc3[nH]ccc23)c(F)c1)c1cccn(-c2ccc(F)cc2)c1=O | 15.3% | 
16 | CC[C@H]1OC(=O)[C@H](C)[C@@H](O[C@H]2C[C@@](C)(OC)[C@@H](O)[C@H](C)O2)[C@H](C)[C@@H](O[C@@H]2O[C@@H](C)C[C@H](N(C)C)[C@@H]2O)[C@](C)(O)C[C@@H](C)C(=O)[C@H](C)[C@@H](O)[C@]1(C)O | -24.3% | 

Row | Compound | activity change, negative = cytotoxic | Potency
17 | C=CC(=O)Nc1cccc(Nc2nc(NC3CCC(N(C)C)CC3)nc3c2ncn3C(C)C)c1 (configuration not stated) |  | 0.0833 µM (active)
18 | CC(Oc1ccc(O)cc1)(P(=O)(O)O)P(=O)(O)O | -12.7% | 
19 | COc1ccc(C(C)=O)c(O)c1 |  | 16.6 µM (active)
20 | C[C@@H]1[C@H](C)CC[C@]2(C(=O)O)CC[C@]3(C)C(=CC[C@@H]4[C@@]5(C)C[C@@H](O)[C@H](O)[C@@](C)(CO)[C@H]5CC[C@]43C)[C@@H]12 | 11.4% | 
21 | N#CNC(=NCCCCCCOc1ccc(Cl)cc1)Nc1ccncc1 |  | 0.0059 µM (active)
22 | C[C@H]1COc2c(N3CCN(C)CC3)c(F)cc3c(=O)c(C(=O)O)cn1c23 | 10.2% | 
23 | CC(C)C[C@H](NC(=O)CNC(=O)c1cc(Cl)ccc1Cl)B1OC(=O)CC(CC(=O)O)(C(=O)O)O1 (some centres not stated) |  | 0.332 µM (active)
24 | CNC(=O)c1cccc(-c2ccc3c(N4CCOC[C@H]4C)nc(N4CCOC[C@H]4C)nc3n2)c1 |  | 0.148 µM (active)
25 | C=C1CCC2[C@](C)(CO)C(O)CC[C@]2(C)C1CC=C1C(=O)OCC1O (some centres not stated) | 0.243% [at 92.7 µM] | 
26 | NC(=NCCCCCCN=C(N)N=C(N)Nc1ccc(Cl)cc1)N=C(N)Nc1ccc(Cl)cc1 |  | 11.8 µM (active)
27 | c1coc(CNc2ncnc3nc[nH]c23)c1 | 0.719% | 
28 | CCCCCCCN(CC)CCCC(O)c1ccc(NS(C)(=O)=O)cc1 (configuration not stated) | -16.4% | 
29 | CC(C=CC=C(C)C=CC1=C(C)CCCC1(C)C)=CC=CC=C(C)C=CC=C(C)C=CC1=C(C)CCCC1(C)C |  | 29.6 µM (active)
30 | CCCNC(=O)[C@H]1O[C@H]1C(=O)N[C@H](C(=O)N1CCC[C@@H]1C(=O)OC)C(C)CC (some centres not stated) |  | 10.5 µM (active)
31 | COc1ccc2cc([S+]([O-])Cc3ncc(C)c(OC)c3C)nc2c1 | 3.26% | 
32 | CC(=O)O[C@H]1C[C@@H]2CC[C@H]3[C@H]4C[C@H]([N+]5(C)CCCCC5)[C@@H](OC(C)=O)[C@@]4(C)CC[C@@H]3[C@@]2(C)C[C@H]1[N+]1(C)CCCCC1 | 0.0983% | 
